Reference: PubChem BioAssay
Values joined by “and” are separate entries in the source; they are usually repeats but may differ in a detail not shown here. Identical values can stand only once. Active and inactive are the calls of the source.

Key:
[1] = system: Plasmodium falciparum Sir2 (PF13_0152, Sir2A); experiment: Plasmodium falciparum Sir2A binding compounds – biochemical, small-molecule microarray, 635 nm fluorescence, primary screen (AID 1098); settings: fluorescence 635 nm, higher = more signal;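 note: score merges spot fluorescence intensity with its signal-to-noise ratio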
[2] = probe aDKK1 binding to arrayed compounds – biochemical, biotinylated probe, 635/667 nm fluorescence, primary screen (AID 1099); settings: small-molecule microarray, higher = more signal;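 note: score merges 667nm spot fluorescence with signal to noise across triplicate slides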
[3] = probe aCHRDL2 binding to arrayed compounds – biochemical, biotinylated probe, 635/667 nm fluorescence, primary screen (AID 1100); settings: small-molecule microarray, higher = more signal
[4] = change in splice reporter luminescence, either direction, cell-based, HEK293, spliceosome inhibition project, primary screen (AID 1101); settings: HEK293 splicing luciferase reporter, 24 h, higher = more signal, called active from +8 up or from −8 down;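 note: HEK293 cells carrying a splicing-competent luciferase reporter gene; test concentration not given here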
[5] = target: Fibroblast growth factor 10 (Homo sapiens) (UniProt O15520); experiment: compounds binding fibroblast growth factor 10 – biochemical, small-molecule microarray, 635 nm fluorescence, primary screen (AID 1102); settings: FGF10 binding, fluorescence 635 nm, higher = more signal
[6] = system: glycogen synthase kinase-3 (GSK3A per assay name; protocol says GSK3B); experiment: compounds binding glycogen synthase kinase-3 – biochemical, small-molecule microarray, 635 nm fluorescence, GSK3A, primary screen (AID 1103); settings: fluorescence 635 nm, higher = more signal; note: the record names both GSK3A and GSK3B
[7] = target: Epidermal growth factor receptor (Homo sapiens) (UniProt P00533); experiment: compounds binding epidermal growth factor receptor – biochemical, small-molecule microarray, 635 nm fluorescence, primary screen (AID 1104); settings: EGFR binding, higher = more signal;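 note: score merges 667 nm emission intensity with spot signal to noise over triplicate slides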
[8] = target: Follistatin-related protein 3 (Homo sapiens) (UniProt O95633); experiment: compounds binding follistatin-related protein 3 – biochemical, small-molecule microarray, 635 nm fluorescence, primary screen (AID 1105); settings: FSTL3 binding, higher = more signal;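 note: score merges emission near 667 nm and signal to noise per printed spot across three slides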
[9] = target: Dickkopf-related protein 1 (Homo sapiens) (UniProt O94907); experiment: small molecules binding DKK1 protein – biochemical, small-molecule microarray, 635 nm fluorescence scan, primary screen (AID 1106); settings: higher = more signal;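 note: score merges emission near 667 nm with signal to noise over three replicate slides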
[10] = system: Inhibin beta A chain (activin A); experiment: small molecules binding activin A – biochemical, small-molecule microarray, 635 nm fluorescence scan, primary screen (AID 1107); settings: INHBA, higher = more signal;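 note: mouse activin A protein probed at 4.33 µg/mL on printed slides; score merges bound-protein fluorescence near 667 nm with spot signal-to-noise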
[11] = system: Human papillomavirus type 1a protein E7 (residues 44-93); experiment: small molecules binding HPV E7 44-93 – biochemical, small-molecule microarray, residues 44-93, 635 nm fluorescence, primary screen (AID 1108); settings: fluorescence 635 nm, higher = more signal;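 note: E7 fragment applied at 1 µg/mL in TBST for 1 h at 4 C; score combines spot fluorescence with its signal to noise ratio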
[12] = hepatitis C replication reporter changes, two-sided – Huh7 cells, luciferase reporter, HCV replication inhibitor project, primary screen (AID 1109); settings: Huh7 HCV replicon luciferase reporter, 48 h; higher = more signal;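 note: huh7 hepatoma cells harbouring a luciferase neomycin HCV replicon reporter; luciferase luminescence as measure of HCV replicon replication; test concentration not given here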
[13] = target: Left-right determination factor 2 (Homo sapiens) (UniProt O00292); experiment: small molecules binding LEFTY2 protein – biochemical, small-molecule microarray, 635 nm fluorescence scan, primary screen (AID 1110); settings: higher = more signal
[14] = target: Calmodulin-1 (Homo sapiens) (UniProt P0DP23); experiment: small molecules binding calmodulin-1 with EGTA – biochemical, small-molecule microarray, Cy5-labelled CALM1, profiling panel (AID 1111); settings: Cy5-CALM1 binding fluorescence, higher = more signal;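 note: labelled calmodulin applied in Tris saline Tween buffer holding calcium plus EGTA and DTT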
[15] = target: Calmodulin-1 (Homo sapiens) (UniProt P0DP23); experiment: small molecules binding Ca-loaded calmodulin-1 – biochemical, small-molecule microarray, Cy5-labelled CALM1, plus calcium, artefact control for SMM control-protein annotation, profiling panel (AID 1112); settings: Cy5-CALM1 binding fluorescence, higher = more signal;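 note: score merges spot fluorescence with signal to noise from triplicate slides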
[16] = probe aWnt5a binding to arrayed compounds – biochemical, biotinylated probe, 635/667 nm fluorescence, primary screen (AID 1113); settings: small-molecule microarray, higher = more signal;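 note: score merges 667 nm fluorescence intensity with signal-to-noise per printed feature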
[17] = probe aShh binding to arrayed compounds – biochemical, biotinylated probe, 635/667 nm fluorescence, primary screen (AID 1114); settings: small-molecule microarray, higher = more signal;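 note: probe is biotin-labelled aShh protein from a stem cell growth factor screen; measures binding of labelled protein to compounds printed on the slide; score merges feature fluorescence at 667 nm with signal-to-noise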
[18] = probe aNog binding to arrayed compounds – biochemical, biotinylated probe, 635/667 nm fluorescence, primary screen (AID 1115); settings: small-molecule microarray, higher = more signal;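 note: probe is biotinylated aNog protein used at 0.15 µg/mL for 1 h at 4 C; z-score combines 667 nm fluorescence of each spot with its signal to noise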
[19] = target: Torsin-1A-interacting protein 1 (Homo sapiens) (UniProt Q5JTV8); experiment: compound microarray binding of lysate hLAP1 – cell lysate, small-molecule microarray, COS7 lysate, 635/667 nm fluorescence, primary screen (AID 1116); settings: 635 nm fluorescence, higher = more signal
[20] = target: Alpha-bungarotoxin (Bungarus multicinctus) (UniProt P60615); experiment: compounds binding labelled alpha-BTX control protein – biochemical, small-molecule microarray, Alexa647 label, 635/667 nm fluorescence, artefact control for SMM control protein annotation, profiling panel (AID 1117); settings: alpha-BTX-A647 binding fluorescence, higher = more signal
Alpha-bungarotoxin (Bungarus multicinctus), sequence (P60615 whole entry, looked up): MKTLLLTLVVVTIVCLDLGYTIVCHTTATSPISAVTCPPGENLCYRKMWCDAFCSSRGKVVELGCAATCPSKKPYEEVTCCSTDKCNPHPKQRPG

Dickkopf-related protein 1 (Homo sapiens), sequence (O94907 whole entry, looked up): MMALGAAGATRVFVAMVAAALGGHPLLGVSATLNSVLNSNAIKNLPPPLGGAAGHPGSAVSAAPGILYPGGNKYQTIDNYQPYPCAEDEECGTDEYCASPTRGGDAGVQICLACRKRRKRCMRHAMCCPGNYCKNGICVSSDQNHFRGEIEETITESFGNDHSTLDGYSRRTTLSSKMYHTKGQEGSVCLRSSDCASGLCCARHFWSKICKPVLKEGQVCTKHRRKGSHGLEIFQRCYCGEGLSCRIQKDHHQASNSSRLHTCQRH
Follistatin-related protein 3 (Homo sapiens), sequence (O95633 whole entry, looked up): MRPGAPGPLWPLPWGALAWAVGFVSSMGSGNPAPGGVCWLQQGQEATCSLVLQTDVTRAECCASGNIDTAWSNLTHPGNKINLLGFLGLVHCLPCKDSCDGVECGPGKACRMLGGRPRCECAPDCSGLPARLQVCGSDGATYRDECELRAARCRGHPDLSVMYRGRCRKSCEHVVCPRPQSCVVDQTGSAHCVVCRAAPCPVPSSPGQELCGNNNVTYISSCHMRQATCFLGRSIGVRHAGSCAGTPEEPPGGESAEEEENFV
Torsin-1A-interacting protein 1 (Homo sapiens), sequence (Q5JTV8 whole entry, looked up): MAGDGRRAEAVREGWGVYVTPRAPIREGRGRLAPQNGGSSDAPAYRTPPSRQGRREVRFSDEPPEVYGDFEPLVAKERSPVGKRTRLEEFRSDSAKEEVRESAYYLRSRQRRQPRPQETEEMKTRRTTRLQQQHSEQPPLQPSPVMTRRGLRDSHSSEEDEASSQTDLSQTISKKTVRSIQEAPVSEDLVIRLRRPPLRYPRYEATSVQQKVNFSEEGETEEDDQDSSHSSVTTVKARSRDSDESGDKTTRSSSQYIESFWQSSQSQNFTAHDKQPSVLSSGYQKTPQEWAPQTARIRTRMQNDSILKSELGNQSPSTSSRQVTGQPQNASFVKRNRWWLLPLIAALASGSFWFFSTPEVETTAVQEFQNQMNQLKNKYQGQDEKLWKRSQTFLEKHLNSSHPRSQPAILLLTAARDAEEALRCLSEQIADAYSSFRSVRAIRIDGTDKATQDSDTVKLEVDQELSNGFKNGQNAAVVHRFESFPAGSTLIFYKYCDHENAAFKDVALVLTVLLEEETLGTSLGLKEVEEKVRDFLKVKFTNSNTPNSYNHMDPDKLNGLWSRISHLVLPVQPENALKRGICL
Fibroblast growth factor 10 (Homo sapiens), sequence (O15520 whole entry, looked up): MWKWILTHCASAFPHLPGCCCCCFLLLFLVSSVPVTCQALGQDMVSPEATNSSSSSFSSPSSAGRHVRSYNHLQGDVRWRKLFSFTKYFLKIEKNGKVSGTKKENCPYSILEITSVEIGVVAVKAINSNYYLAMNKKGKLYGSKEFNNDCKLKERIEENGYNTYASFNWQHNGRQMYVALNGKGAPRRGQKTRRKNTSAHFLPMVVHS
Left-right determination factor 2 (Homo sapiens), sequence (O00292 whole entry, looked up): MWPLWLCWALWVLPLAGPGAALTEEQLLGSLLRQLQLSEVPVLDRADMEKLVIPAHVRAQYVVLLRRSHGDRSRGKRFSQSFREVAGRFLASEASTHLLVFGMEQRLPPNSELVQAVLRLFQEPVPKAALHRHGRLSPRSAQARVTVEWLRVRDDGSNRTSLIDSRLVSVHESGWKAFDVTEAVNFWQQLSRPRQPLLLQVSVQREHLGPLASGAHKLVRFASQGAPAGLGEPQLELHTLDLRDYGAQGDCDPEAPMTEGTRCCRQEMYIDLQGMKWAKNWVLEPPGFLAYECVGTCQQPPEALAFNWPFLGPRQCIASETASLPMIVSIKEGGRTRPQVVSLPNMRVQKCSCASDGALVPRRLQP
Epidermal growth factor receptor (Homo sapiens), sequence (P00533 whole entry, looked up): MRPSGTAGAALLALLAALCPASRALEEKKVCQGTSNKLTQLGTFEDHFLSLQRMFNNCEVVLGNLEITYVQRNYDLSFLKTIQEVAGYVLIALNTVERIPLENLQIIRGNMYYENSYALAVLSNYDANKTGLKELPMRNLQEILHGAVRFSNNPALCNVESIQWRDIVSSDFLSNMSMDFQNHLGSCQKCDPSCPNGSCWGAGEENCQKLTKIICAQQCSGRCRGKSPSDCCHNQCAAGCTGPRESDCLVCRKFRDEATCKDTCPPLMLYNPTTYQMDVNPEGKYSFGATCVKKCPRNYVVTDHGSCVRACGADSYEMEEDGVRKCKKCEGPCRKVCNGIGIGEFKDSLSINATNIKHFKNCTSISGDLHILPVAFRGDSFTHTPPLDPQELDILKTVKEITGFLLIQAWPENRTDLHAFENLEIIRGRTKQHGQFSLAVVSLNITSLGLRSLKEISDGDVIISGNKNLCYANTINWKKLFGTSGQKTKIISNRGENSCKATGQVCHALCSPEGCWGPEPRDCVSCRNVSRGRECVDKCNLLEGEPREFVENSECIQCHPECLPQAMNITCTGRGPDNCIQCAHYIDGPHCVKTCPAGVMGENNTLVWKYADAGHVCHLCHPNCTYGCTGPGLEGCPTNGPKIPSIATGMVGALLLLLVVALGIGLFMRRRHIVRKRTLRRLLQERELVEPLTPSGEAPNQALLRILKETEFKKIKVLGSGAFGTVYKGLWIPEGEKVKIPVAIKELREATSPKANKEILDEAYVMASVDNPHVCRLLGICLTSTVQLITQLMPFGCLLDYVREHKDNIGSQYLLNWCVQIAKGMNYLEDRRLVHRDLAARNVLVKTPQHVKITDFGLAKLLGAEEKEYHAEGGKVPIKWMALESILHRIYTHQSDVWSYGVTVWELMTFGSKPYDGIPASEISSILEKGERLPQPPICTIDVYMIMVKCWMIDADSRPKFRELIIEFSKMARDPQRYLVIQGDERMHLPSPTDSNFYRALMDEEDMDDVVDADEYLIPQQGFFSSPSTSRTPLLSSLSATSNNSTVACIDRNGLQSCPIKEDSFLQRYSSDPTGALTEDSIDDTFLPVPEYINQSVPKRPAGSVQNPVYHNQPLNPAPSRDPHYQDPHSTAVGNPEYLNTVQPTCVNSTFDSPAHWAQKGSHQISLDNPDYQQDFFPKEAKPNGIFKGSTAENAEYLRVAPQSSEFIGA

C[C@@]1([C@@H](NC(=O)Cc2ccccc2)c2ccc(-c3ccccc3)cc2)C[C@H]1C1CCCCC1
composite z-score [1]: 0.334 and 0.359 and 0.301 | composite z-score [2]: 1.14 and 1.83 and -0.112 | composite z-score [3]: 0.775 and 1.08 and 0.538 | z-score [4]: -4.09 (inactive) and -1.68 (inactive) and 0.868 (inactive) | composite z-score [5]: 0.543 and 0.838 and 0.0825 | composite z-score [6]: 0.271 and 0.234 and 0.826 | composite z-score [7]: -0.0372 and 0.289 and -0.265 | composite z-score [8]: -0.008 and -0.172 and 0.156 | composite z-score [9]: -0.193 and -0.286 and -0.719 | composite z-score [10]: 1.3 and 1.08 and 0.556 | composite z-score [11]: 0.208 and 0.778 and 1.16 | z-score [12]: -2.39 and -1.33 and -0.271 | composite z-score [13]: -0.109 and -0.069 and 0.118 | composite z-score [14]: 1.7 and 1.95 and 1.63 | composite z-score [15]: 1.26 and 1.28 and 0.753 | composite z-score [16]: 0.631 and 1.04 and 0 | composite z-score [17]: 2.22 and 2.04 and -0.493 | composite z-score [18]: 0.292 and 1.37 and 1.17 | composite z-score [19]: -0.288 and -0.307 and 0.775 | composite z-score [20]: 1 and 0.582 and 1.93

C=CCN(Cc1ccccc1)C(=O)C1N(c2c(Cl)cccc2CO)C(=O)C2C(C(=O)O)C3C=CC21O3 (stereo not given)
composite z-score [1]: -1.57 and -0.0019 | composite z-score [2]: 0.059 and 0.175 | composite z-score [3]: 0.845 and 1.19 | z-score [4]: -2.02 (inactive) and -0.804 (inactive) | composite z-score [5]: -0.944 and -1.32 | composite z-score [6]: -1.84 and -1.45 | composite z-score [7]: -1.91 and -1.77 | composite z-score [8]: -1.61 and -2.46 | composite z-score [9]: -2.28 and -1.9 | composite z-score [10]: -0.934 and -2.5 | composite z-score [11]: -2.6 and -0.99 | z-score [12]: -0.431 and -0.961 | composite z-score [13]: -3.36 and -2.65 | composite z-score [14]: -0.998 and -0.846 | composite z-score [15]: 0.686 and 0.031 | composite z-score [16]: -0.215 and -0.291 | composite z-score [17]: -0.221 and -0.0866 | composite z-score [18]: -0.261 and -0.281 | composite z-score [19]: -0.74 and -0.831 | composite z-score [20]: -2.7 and -1.89

C=CCN(CCCCC)C(=O)C1N(CCOCCO)C(=O)C2C(C(=O)O)C3C=CC21O3 (stereo not given)
composite z-score [1]: 0.128 and 1.72 | composite z-score [2]: -0.344 and -0.208 | composite z-score [3]: 0.77 and 0.925 | z-score [4]: 0.8 (inactive) and 1.24 (inactive) | composite z-score [5]: -1.48 and -1.61 | composite z-score [6]: -1.97 and -0.615 | composite z-score [7]: -1.74 and -1.79 | composite z-score [8]: -1.54 and -1.58 | composite z-score [9]: -2.58 and -3.23 | composite z-score [10]: -1.97 and -1.95 | composite z-score [11]: -1.53 and -0.495 | z-score [12]: -0.586 and 0.715 | composite z-score [13]: -2.78 and -1.83 | composite z-score [14]: -0.368 and -0.355 | composite z-score [15]: 1.01 and 1.07 | composite z-score [16]: -0.276 and -0.328 | composite z-score [17]: 0.0048 and -0.124 | composite z-score [18]: -0.149 and -0.201 | composite z-score [19]: -1.04 and 1.94 | composite z-score [20]: -1.16 and -3.11

CCC[C@@H]1C[C@@]1(CCC)[C@@H](NC(=O)c1ccc(-c2ccccc2)cc1)c1cccc(Cl)c1
composite z-score [1]: 1.21 and 0.366 | composite z-score [2]: 1.34 and 0.898 | composite z-score [3]: 1.09 and 1.13 | z-score [4]: -3.74 (inactive) and -1.69 (inactive) | composite z-score [5]: -0.592 and 0.143 | composite z-score [6]: -0.826 and -0.349 | composite z-score [7]: -0.346 and 0.0087 | composite z-score [8]: -0.46 and -0.339 | composite z-score [9]: -0.0916 and -0.455 | composite z-score [10]: 1.53 and 0.896 | composite z-score [11]: -0.802 and 0.457 | z-score [12]: -2.13 and -2.05 | composite z-score [13]: -0.307 and -0.135 | composite z-score [14]: -1.57 and 0.535 | composite z-score [15]: -1.45 and 0.215 | composite z-score [16]: 0.874 and 0.103 | composite z-score [17]: 2.27 and -0.138 | composite z-score [18]: 2.75 and 0.507 | composite z-score [19]: 0.415 and 0.868 | composite z-score [20]: -0.899 and -0.0107

C#CCCCON=C1C[C@@H](O)[C@@H](O)[C@@H]2[C@@H]3C(=O)N(C4CCCCC4)C(=O)[C@@H]3CC[C@H]12
composite z-score [1]: 0.72 | composite z-score [2]: 0.149 | composite z-score [3]: -0.0642 | z-score [4]: -0.285 (inactive) | composite z-score [5]: 0.402 | composite z-score [6]: 0.355 | composite z-score [7]: 0.217 | composite z-score [8]: 0.348 | composite z-score [9]: 0.0938 | composite z-score [10]: 0.24 | composite z-score [11]: 0.774 | z-score [12]: -0.147 | composite z-score [13]: 0.16 | composite z-score [14]: 0.974 | composite z-score [15]: 0.244 | composite z-score [16]: 0.454 | composite z-score [17]: -0.0177 | composite z-score [18]: -0.134 | composite z-score [19]: 0.104 | composite z-score [20]: 2.51
